Measured values: PubChem BioAssay
Calls of active or inactive are those of the source.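 How the source made its calls, unless noted: active means binding below the plate cutoff, the plate median minus 3 SD, with a reading above zero; inconclusive means below the plate cutoff but reading exactly zero; inactive means the rest.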

Columns and labels:
[1] = reduced mouse 2C T cell binding to pMHC/ICAM-1 vesicles – MLPCN validation set, flow cytometry, LFA-1/ICAM-1 modulator project, pilot screen (AID 2523;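 active means response below a set limit, under 55% cells CD8-positive and vesicle-bound, and CD8 cells' 90th-percentile brightness under 279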;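 on vesicle binding response: mean PE anti-B7-1 fluorescence of CD8+ cells relative to row control; 100% = QL9-loaded vesicles with DMSO vehicle in the same plate row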); settings: 2C mouse CD8+ T cells, at 7 µM, stronger effect = lower value; double positive events: measured here: CD8+/vesicle+ event percentage
[2] = molecular target: Integrin beta-1 (Homo sapiens) + Integrin alpha-4 (Homo sapiens) (UniProt P13612+P05556); assay: alpha4beta1 integrin LIBS antibody binding reduction – U937 cells, HUTS-21 mAb, flow cytometry, validation set, VLA-4 allosteric modulator project, pilot screen (AID 2674;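 active means inhibition above 50%, about 3 SD of the validation set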;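 further: antibody binding induced by the VLA-4 ligand LDV present at three times its Kd; 0% = LDV ligand with antibody and no compound and 100% = antibody without LDV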); settings: HUTS-21 LIBS mAb binding, at 6.7 µM, stronger effect = higher value, binding induced by LDV ligand
[3] = calorie-restriction mimetic ROS inhibitors, yeast – validation compound set, pilot screen (AID 2706;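 active means superoxide response below 65% of plate, a cut near 3 SD across the whole screen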;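 further: yeast exposed to compound for one week at 30 degrees C before staining; 100% = mean of all compound wells on the same plate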); settings: S. cerevisiae aging, superoxide DHE fluorescence; at 10 µM, stronger effect = lower value
[4] = molecular target: Beta-adrenergic receptor kinase 1 (Homo sapiens) (UniProt P25098); assay: GRK2 binders displacing RNA aptamer, biochemical, validation, human GRK2, bead flow cytometry (AID 488806;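 active means aptamer binding inhibition above 30%, about 3 SD of noise from non-fluorescent compounds; inactive means inhibition at or below 30%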); settings: bead-bound GRK2, FAM-aptamer displacement, at 10 µM, stronger effect = higher value
[5] = molecular target: AP-2 complex subunit beta (Homo sapiens) (UniProt P63010); assay: beta-arrestin/AP2 interaction blockers – biochemical, validation set, GST-AP2 beads, flow cytometry, pilot screen (AID 504541;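 active means inhibition above 54%, about 3 SD of non-fluorescent compounds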;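 further: AP2 carries R879A mutation and is captured from E. coli lysate; bead-bound FITC arrestin peptide fluorescence measuring arrestin peptide binding to AP2; 0% = DMSO wells and 100% = excess unlabeled arrestin peptide control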); settings: FITC arrestin peptide, at 10 µM, stronger effect = higher value, AP2 beta2 appendage fragment, R879A mutant
[6] = cytosolic pH regulators acting via V-ATPase – S. cerevisiae, pHLuorin, HTS validation (AID 504600; in the data active means response above about 15%;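 further: plate controls were DMSO for no effect and reference compound for full effect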); settings: V-ATPase proton transport, at 10 µM, stronger effect = higher value
[7] = test system: anti-desmoglein-3 scFv antibody binding to human DSG3; assay: blockers of pathogenic pemphigus antibody–desmoglein-3 binding – biochemical, validation compound set, bead-based, flow cytometry, pilot screen (AID 588368); settings: Protein G beads, DSG3-Fc, scFv-GFP binding, at 10 µM, stronger effect = lower value;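 further: signal is the median channel fluorescence of bead-bound GFP antibody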
[8] = Nile Red efflux blockade in pump-expressing yeast – validation compound set, multiplex, phenotypic, pilot screen (AID 588506;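 active means efflux inhibition above 0.42, the validation set average plus 4 SD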;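 further: Nile Red retained in cells so higher fluorescence means more efflux inhibition; 0 = negative control wells and 1 = enniatin B 25 µM full block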); settings: S. cerevisiae pump-expressing triplex, Nile Red efflux flow cytometry; at 10 µM; stronger effect = higher value; the pumps come from Candida albicans
[9] = molecular target: ATP-binding cassette sub-family B member 6 (Homo sapiens) (UniProt Q9NP58); assay: blockers of ABCB6-driven porphyrin uptake – K562-ABCB6 cells, flow cytometry, validation set, pilot screen (AID 588550;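 active means inhibition above the screen-wide mean plus 3 SD, about 51%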;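 further: 0% = DMSO wells and 100% = benzethonium chloride 70 µM positive control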); settings: K562-ABCB6 porphyrin accumulation, 1 h, at 10 µM, stronger effect = higher value
[10] = AML differentiation inducers, ER-HoxA9 marrow cells – cell-based, GFP/MAC1 double positive, flow cytometry, validation set, primary screen (AID 588685;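 active means differentiation response of at least 50%, scaled between solvent and reference control, from cells with both markers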;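 further: compound exposure lasts four days before antibody staining and flow analysis; 0% = DMSO wells and 100% = 5 µM fulvestrant positive control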); settings: stronger effect = higher value, normalized: vehicle 0, fulvestrant 100
[11] = molecular target: Beta-2 adrenergic receptor (Homo sapiens) (UniProt P07550); assay: agonist-induced loss of surface beta2AR – cell-based, FAP fluorogen, flow cytometry, validation set, pilot screen (AID 504459;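 active means percent response above 42, roughly 3 SD of non-fluorescent test compounds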;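 further: agonist-driven loss of surface beta2AR via internalization measured by FAP dye flow cytometry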); settings: Am2.2-beta2AR cells, at 10 µM, stronger effect = higher value
Sequence of Beta-2 adrenergic receptor (Homo sapiens) (P07550 whole entry, looked up): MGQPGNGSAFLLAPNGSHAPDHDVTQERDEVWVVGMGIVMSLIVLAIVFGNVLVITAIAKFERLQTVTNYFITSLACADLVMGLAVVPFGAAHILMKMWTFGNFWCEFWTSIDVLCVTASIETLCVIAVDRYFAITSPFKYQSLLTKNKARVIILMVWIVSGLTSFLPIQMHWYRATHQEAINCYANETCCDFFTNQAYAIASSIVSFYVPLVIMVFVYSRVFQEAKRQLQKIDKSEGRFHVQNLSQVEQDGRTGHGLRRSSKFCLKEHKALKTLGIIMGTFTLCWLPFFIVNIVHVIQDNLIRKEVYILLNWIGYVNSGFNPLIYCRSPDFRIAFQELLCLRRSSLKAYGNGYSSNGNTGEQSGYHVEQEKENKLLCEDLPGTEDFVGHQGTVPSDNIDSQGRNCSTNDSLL

Sequence of Integrin beta-1 (Homo sapiens) + Integrin alpha-4 (Homo sapiens) (P05556 whole entry, looked up): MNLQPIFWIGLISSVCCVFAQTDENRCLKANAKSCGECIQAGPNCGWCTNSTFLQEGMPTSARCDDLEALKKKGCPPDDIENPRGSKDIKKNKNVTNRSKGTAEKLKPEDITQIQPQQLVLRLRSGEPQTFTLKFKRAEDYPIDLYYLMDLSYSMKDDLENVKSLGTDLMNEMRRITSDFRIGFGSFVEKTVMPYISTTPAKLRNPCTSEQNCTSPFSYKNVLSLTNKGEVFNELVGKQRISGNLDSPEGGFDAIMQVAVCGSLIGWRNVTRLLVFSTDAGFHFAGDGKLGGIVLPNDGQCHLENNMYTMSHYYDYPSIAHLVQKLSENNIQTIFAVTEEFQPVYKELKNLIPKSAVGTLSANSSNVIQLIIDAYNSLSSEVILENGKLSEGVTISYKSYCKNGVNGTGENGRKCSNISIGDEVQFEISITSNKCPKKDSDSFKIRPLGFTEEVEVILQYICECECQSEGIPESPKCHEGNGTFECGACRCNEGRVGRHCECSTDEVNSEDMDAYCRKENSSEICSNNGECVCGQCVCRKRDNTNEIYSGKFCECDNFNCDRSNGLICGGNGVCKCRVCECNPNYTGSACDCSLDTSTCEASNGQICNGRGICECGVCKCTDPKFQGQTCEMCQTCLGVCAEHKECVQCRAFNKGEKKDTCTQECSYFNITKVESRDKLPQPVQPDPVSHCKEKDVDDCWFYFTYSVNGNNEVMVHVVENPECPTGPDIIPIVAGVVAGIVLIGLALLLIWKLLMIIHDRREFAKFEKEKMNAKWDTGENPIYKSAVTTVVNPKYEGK
Sequence of Integrin beta-1 (Homo sapiens) + Integrin alpha-4 (Homo sapiens) (P13612 whole entry, looked up): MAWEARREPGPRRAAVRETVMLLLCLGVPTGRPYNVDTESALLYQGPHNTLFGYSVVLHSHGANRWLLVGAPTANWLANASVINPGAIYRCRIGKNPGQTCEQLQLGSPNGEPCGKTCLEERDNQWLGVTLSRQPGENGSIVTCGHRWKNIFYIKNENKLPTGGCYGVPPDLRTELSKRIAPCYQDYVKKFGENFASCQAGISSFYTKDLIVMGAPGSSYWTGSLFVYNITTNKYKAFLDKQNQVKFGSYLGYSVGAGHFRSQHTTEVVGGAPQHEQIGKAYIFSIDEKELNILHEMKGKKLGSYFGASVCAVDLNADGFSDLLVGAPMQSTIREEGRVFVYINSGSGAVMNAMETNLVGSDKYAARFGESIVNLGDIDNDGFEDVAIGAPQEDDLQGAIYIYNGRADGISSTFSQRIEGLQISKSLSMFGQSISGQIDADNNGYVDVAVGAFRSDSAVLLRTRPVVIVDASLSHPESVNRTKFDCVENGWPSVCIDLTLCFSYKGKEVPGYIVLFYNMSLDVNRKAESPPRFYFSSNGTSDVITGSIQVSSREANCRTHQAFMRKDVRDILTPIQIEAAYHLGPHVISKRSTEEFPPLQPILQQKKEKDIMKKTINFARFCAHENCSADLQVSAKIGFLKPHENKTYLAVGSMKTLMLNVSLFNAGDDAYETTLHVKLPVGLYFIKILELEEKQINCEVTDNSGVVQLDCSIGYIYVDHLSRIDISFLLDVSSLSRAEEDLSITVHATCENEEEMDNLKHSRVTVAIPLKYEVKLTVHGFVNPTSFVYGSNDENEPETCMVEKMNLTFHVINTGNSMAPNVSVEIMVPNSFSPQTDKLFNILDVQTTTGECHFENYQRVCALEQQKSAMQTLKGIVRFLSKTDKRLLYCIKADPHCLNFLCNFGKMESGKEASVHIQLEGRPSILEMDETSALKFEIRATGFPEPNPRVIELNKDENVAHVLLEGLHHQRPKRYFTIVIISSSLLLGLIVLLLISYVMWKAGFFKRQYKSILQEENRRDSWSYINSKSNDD
Sequence of Beta-adrenergic receptor kinase 1 (Homo sapiens) (P25098 whole entry, looked up): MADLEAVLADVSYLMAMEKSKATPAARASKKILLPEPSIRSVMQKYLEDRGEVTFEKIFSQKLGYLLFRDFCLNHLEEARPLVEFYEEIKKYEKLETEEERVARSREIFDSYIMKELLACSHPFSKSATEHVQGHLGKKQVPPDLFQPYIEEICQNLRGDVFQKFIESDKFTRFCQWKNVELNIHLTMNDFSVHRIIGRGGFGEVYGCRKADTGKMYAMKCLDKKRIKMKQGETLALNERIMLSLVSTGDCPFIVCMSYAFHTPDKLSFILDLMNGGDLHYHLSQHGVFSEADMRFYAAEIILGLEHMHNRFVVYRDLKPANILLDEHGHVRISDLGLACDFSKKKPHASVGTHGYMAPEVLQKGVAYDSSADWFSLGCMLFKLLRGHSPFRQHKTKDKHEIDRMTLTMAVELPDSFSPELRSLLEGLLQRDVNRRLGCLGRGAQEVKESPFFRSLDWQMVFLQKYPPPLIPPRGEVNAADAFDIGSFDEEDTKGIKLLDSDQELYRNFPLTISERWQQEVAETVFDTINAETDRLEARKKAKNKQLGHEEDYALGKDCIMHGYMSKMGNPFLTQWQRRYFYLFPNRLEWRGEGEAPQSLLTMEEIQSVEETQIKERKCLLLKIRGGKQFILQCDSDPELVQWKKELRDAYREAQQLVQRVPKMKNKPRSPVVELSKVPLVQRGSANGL
Sequence of AP-2 complex subunit beta (Homo sapiens) (P63010 whole entry, looked up, the tested form may be a part, one chain of several): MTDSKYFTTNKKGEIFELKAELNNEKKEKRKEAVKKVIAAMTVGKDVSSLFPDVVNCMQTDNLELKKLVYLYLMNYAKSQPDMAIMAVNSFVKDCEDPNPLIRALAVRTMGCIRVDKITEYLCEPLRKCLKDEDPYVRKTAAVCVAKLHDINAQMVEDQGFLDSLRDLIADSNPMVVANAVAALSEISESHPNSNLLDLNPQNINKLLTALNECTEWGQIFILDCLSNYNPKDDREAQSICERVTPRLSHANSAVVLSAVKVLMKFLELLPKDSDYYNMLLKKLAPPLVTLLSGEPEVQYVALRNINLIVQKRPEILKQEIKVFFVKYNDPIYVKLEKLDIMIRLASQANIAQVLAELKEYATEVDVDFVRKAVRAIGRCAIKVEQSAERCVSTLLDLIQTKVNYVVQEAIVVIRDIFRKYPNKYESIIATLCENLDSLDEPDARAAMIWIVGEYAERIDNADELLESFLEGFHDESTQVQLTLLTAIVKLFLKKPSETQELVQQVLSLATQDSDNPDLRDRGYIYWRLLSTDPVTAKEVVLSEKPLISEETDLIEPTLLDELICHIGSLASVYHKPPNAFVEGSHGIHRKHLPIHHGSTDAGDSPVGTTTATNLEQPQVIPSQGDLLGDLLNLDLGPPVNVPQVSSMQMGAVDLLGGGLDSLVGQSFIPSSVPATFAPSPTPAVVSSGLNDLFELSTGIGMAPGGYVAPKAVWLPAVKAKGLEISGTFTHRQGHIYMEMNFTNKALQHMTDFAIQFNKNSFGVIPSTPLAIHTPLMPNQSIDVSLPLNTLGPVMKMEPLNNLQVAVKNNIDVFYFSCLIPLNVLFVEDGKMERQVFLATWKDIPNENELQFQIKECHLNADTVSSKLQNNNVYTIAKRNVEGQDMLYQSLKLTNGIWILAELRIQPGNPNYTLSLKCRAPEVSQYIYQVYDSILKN
Sequence of ATP-binding cassette sub-family B member 6 (Homo sapiens) (Q9NP58 whole entry, looked up): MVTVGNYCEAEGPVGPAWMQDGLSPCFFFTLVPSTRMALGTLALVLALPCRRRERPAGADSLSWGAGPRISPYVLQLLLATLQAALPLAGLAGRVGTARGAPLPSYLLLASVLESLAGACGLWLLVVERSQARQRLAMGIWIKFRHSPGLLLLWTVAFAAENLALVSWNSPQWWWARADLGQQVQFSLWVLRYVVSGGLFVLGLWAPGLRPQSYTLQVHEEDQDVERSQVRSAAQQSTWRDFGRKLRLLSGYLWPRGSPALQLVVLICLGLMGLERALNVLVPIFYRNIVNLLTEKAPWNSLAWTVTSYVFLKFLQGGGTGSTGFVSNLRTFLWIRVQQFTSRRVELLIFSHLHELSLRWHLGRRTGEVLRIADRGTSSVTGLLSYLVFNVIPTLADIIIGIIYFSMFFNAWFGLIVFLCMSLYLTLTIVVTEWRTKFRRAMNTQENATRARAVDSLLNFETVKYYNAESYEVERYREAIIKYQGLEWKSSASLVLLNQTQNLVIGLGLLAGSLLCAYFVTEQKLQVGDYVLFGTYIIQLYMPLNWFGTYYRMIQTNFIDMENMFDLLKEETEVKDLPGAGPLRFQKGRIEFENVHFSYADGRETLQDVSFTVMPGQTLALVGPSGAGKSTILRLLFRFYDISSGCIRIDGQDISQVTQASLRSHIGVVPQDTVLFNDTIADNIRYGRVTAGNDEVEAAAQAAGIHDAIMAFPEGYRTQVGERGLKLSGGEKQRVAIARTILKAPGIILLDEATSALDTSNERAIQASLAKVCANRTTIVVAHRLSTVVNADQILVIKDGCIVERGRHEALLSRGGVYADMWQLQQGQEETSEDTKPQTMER

| SMILES | double positive events [1] [%] | vesicle binding response [1] | inhibition [2] | superoxide response (% of plate) [3] | aptamer binding inhibition [4] | inhibition [5] | response [6] | binding (% of control) [7] | efflux inhibition (fraction of control) [8] | inhibition [9] | differentiation response [10] | response [11] |
| --- | --- | --- | --- | --- | --- | --- | --- | --- | --- | --- | --- | --- |
| COC(=O)c1[nH]c2ccc(F)cc2c1NC(=O)C1=COCCO1 | 55.5 | 252% (inactive) | -3.04% (inactive) | 89.2% (inactive) | 1% (inactive) | 1.47% (inactive) | -2.26% (inactive) | 92.8% (inactive) | -0.01 (inactive) | 7% (inactive) | 45% (inactive) |  |
| O=C(c1ccccc1)N1CCN(C(=O)c2ccccc2)CC1 | 57.3 | 175% (inactive) | -0.43% (inactive) | 102% (inactive) | 7% (inactive) | -3.54% (inactive) | -5.95% (inactive) | 104% (inactive) | -0.13 (inactive) | 3% (inactive) | 12% (inactive) | -22.4% (inactive) |
| N=c1ccn(CC(=O)NC(N)=O)c2ccccc12 | 55.8 | 241% (inactive) | 12.8% (inactive) | 99.5% (inactive) | 4% (inactive) | 8.55% (inactive) | 14.2% (inactive) | 95.7% (inactive) | -0.09 (inactive) | -15% (inactive) | -3.43% (inactive) |  |
| COc1cc2c(cc1O)CCN(C(=O)c1ccco1)C2C (stereo not drawn) | 59.4 | 242% (inactive) | 5.03% (inactive) | 98.4% (inactive) | -1% (inactive) | 14.6% (inactive) | 0.13% (inactive) | 97.4% (inactive) | 0.22 (inactive) | 4% (inactive) | 8.8% (inactive) | 0.24% (inactive) |
| COc1cc2ccc(=O)oc2c(O)c1OCC=C(C)C | 63.7 | 190% (inactive) | -12.9% (inactive) | 102% (inactive) | -1% (inactive) | -0.67% (inactive) | -0.32% (inactive) | 98.2% (inactive) | 0.05 (inactive) | 10% (inactive) | 7.09% (inactive) | -9.13% (inactive) |
| O=C(CCNNC(=O)c1ccncc1)NCc1ccccc1 | 66.8 | 184% (inactive) | 18.4% (inactive) | 101% (inactive) | -1% (inactive) | 26.4% (inactive) | 1.75% (inactive) | 99% (inactive) | 0.48 (active) | 5% (inactive) | -24.4% (inactive) |  |
| Cc1ccsc1/C=N\NC(=O)c1ccc2c(c1)OCO2 | 62.5 | 183% (inactive) | 10.9% (inactive) | 97% (inactive) | 3% (inactive) | 11.1% (inactive) | 1.01% (inactive) | 99.5% (inactive) | -0.12 (inactive) | 7% (inactive) | 1.41% (inactive) |  |
| CSc1ccc2c(c1)N(CCC1CCCCN1C)c1ccccc1S2 (stereo not drawn) | 66.7 | 166% (inactive) | 27.1% (inactive) | 88.6% (inactive) | -7% (inactive) | 0.21% (inactive) | -0.24% (inactive) | 106% (inactive) | -0.145 (inactive) |  | 11.5% (inactive) | 60.7% (active) |
| Cc1oc2c(C)c3oc(=O)c4c(c3cc2c1C)CCCC4 | 54.6 | 32.8% (active) | -22.2% (inactive) | 114% (inactive) | 3% (inactive) | -2.86% (inactive) | 0.57% (inactive) | 89.1% (inactive) | -0.2 (inactive) | 2% (inactive) | 2.2% (inactive) | -4.45% (inactive) |
| O=C(Oc1cccccc1=O)c1ccccc1 | 63.4 | 281% (inactive) | 21% (inactive) | 105% (inactive) | 6% (inactive) | 1.79% (inactive) | -32.2% (inactive) | 102% (inactive) | 0 (inactive) | 2% (inactive) | 5.85% (inactive) | -20.4% (inactive) |
| COc1ccc2[nH]c(C)c(CN3CCC(C)CC3)c(=O)c2c1 | 50.2 | 154% (inactive) | -14.2% (inactive) | 100% (inactive) | 2% (inactive) | -1.75% (inactive) | 4.29% (inactive) | 98.5% (inactive) | 0.1 (inactive) | 2% (inactive) | -5.05% (inactive) |  |
| COC(=O)c1cc(OC)c(OC)cc1NC(=O)Nc1ccc(OC)cc1OC | 58.5 | 105% (inactive) | -14.5% (inactive) | 82% (inactive) | 0% (inactive) | 11.9% (inactive) | -1.21% (inactive) | 100% (inactive) | -0.205 (inactive) | 7% (inactive) | 13% (inactive) | 5.38% (inactive) |
| CC12CCC(C(=O)Nc3ccccc3Br)(C/C1=N\O)C2(C)C (stereo not drawn) | 58.3 | 154% (inactive) | -6.77% (inactive) | 92.2% (inactive) | 3% (inactive) | -0.26% (inactive) | 2.28% (inactive) | 96% (inactive) | -0.12 (inactive) | 9% (inactive) | -9.89% (inactive) |  |
| CCNC(=O)c1sc2cc(C)ccc2c1Cl | 60.2 | 294% (inactive) | -10.5% (inactive) | 86.4% (inactive) | -2% (inactive) | -9.7% (inactive) | 0.2% (inactive) | 99.5% (inactive) | -0.16 (inactive) | 5% (inactive) | 1.41% (inactive) |  |
| Cn1c(=O)[nH]c(=O)c2c1nc(Br)n2CCCO | 64.5 | 261% (inactive) | 6.29% (inactive) | 90.2% (inactive) | 0% (inactive) | 7.12% (inactive) | 0.07% (inactive) | 109% (inactive) | -0.01 (inactive) | 8% (inactive) | -24.4% (inactive) |  |
| CNC[C@H](O)c1cccc(O)c1 | 61.2 | 124% (inactive) | -10.5% (inactive) | 96.3% (inactive) | 0% (inactive) | -4.38% (inactive) | 3.91% (inactive) | 102% (inactive) | 0.875 (active) | -8% (inactive) | 7.13% (inactive) |  |
| O=C(O)c1cc(-c2ccccc2)nc2ccccc12 | 62 | 151% (inactive) | 23.1% (inactive) | 98.3% (inactive) | 4% (inactive) | 27.6% (inactive) | -5.56% (inactive) | 96.2% (inactive) | 0.1 (inactive) | -2% (inactive) | 6.26% (inactive) |  |
| Cc1ccc2[nH]c3c(=O)n(CCCN4CCN(C)CC4)cnc3c2c1 | 60.7 | 195% (inactive) | 7.22% (inactive) | 99.9% (inactive) | 4% (inactive) | 24.8% (inactive) | -6.94% (inactive) | 99.3% (inactive) | -0.2 (inactive) | 12% (inactive) | 30.5% (inactive) |  |
| Cc1ncc(C(=O)O)c(C(=O)O)c1N | 52.2 | 184% (inactive) | 4.42% (inactive) | 110% (inactive) | 2% (inactive) | -2.62% (inactive) | -3.73% (inactive) | 100% (inactive) | -0.09 (inactive) | 8% (inactive) | -14.7% (inactive) |  |
| C[C@]12CCC(=O)C=C1CC[C@@H]1[C@@H]2CC[C@@]2(C)[C@H]1CC[C@]2(O)C(=O)CO | 54.2 | 143% (inactive) | 5.36% (inactive) | 96.8% (inactive) | 4% (inactive) | -3.62% (inactive) | 1.37% (inactive) | 96.2% (inactive) | -0.31 (inactive) | 4% (inactive) | -3.43% (inactive) |  |
| C(=C/c1nccc2c1[nH]c1ccccc12)/c1ccc2c(c1)OCO2 | 58.5 | 170% (inactive) | -239% (inactive) | 93.4% (inactive) | -1% (inactive) | 23.3% (inactive) | 1.54% (inactive) | 144% (inactive) | -0.35 (inactive) | 8% (inactive) | -18% (inactive) |  |
| CNS(=O)(=O)c1ccc(C)cc1 | 56.5 | 148% (inactive) | 6.29% (inactive) | 99.3% (inactive) | 2% (inactive) | -8.71% (inactive) | 17.1% (active) | 93.9% (inactive) | 0.1 (inactive) | 8% (inactive) | -0.2% (inactive) |  |
| CN(C)CCN(Cc1cccs1)c1ccccn1 | 52.7 | 165% (inactive) | 13.8% (inactive) | 113% (inactive) | 2% (inactive) | -17.1% (inactive) | 8.75% (inactive) | 101% (inactive) | 0.18 (inactive) | 8% (inactive) | -21.2% (inactive) |  |
| O=C1CC(c2ccc(F)cc2)Cc2nc(NCC3CCCO3)ncc21 (stereo not drawn) | 55.2 | 192% (inactive) | 6.29% (inactive) | 99.1% (inactive) | 3% (inactive) | -9.45% (inactive) | -2.69% (inactive) | 99.8% (inactive) | -0.12 (inactive) | 7% (inactive) | 38.5% (inactive) |  |
| Cc1c(CCOC(=O)CC23CC4CC(CC(C)(C4)C2)C3)sc[n+]1Cc1ccc([N+](=O)[O-])cc1 | 59 | 208% (inactive) | 8.15% (inactive) | 98.4% (inactive) | -9% (inactive) | -6.04% (inactive) | 3.23% (inactive) | 108% (inactive) | 1.81 (active) | 6% (inactive) | 0% (inactive) |  |
| CC(=O)N=c1sc(S(N)(=O)=O)nn1C | 48.1 | 166% (inactive) | -9.57% (inactive) | 97% (inactive) | 4% (inactive) | -6.47% (inactive) | -25.8% (inactive) | 99.6% (inactive) | -0.01 (inactive) | 8% (inactive) | 11.1% (inactive) |  |
| COc1ccc(CNC(=O)c2cc3c(=O)n4ccccc4nc3n(Cc3cccnc3)c2=N)cc1 | 60.5 | 131% (inactive) | -2.11% (inactive) | 92.2% (inactive) | -6% (inactive) | -0.26% (inactive) | 3.99% (inactive) | 112% (inactive) | 0.22 (inactive) | 4% (inactive) | -9.89% (inactive) |  |
